Measurements as given in the antibiotic and cytotoxicity screens of Wong et al. (2023).
About 3,300 (8.5%) of roughly 39,000 compounds were called active. The sample holds actives, similar compounds and a random draw of the others, so the mix is not that of the screen.

Tested on: HepG2
Test: cytotoxicity call (relative viability < 0.9)
Details: 10 µM

| Compound | cytotoxicity call |
| --- | --- |
| O=C(Nc1ccc(Cl)cc1C(=O)c1ccc(Cl)cc1)c1cc(Br)ccc1NS(=O)(=O)c1ccc(Cl)cc1 | active |
| C[C@@H]1CN([C@H](C)CO)C(=O)c2cccc(NC(=O)c3cnccn3)c2O[C@@H]1CN(C)Cc1ccccc1 | inactive |
| C[C@H](CO)N1C[C@H](C)[C@H](CN(C)C(=O)Nc2cccc3ccccc23)Oc2ncc(/C=C/c3ccccc3)cc2C1=O | inactive |
| O=C(NC1(c2ccccc2)CC1)c1c(CN2CCC(N3CCCCC3)CC2)c(-c2cccc(C(F)(F)F)c2)nc2cc(Br)ccc12 | active |
| CS(=O)(=O)O.CSc1ccc2c(c1)C(N1CCN(C)CC1)Cc1ccccc1S2 (stereo not given) | active |
| C[C@H](CO)N1C[C@H](C)[C@H](CN(C)S(=O)(=O)c2cn(C)cn2)OCc2ccccc2-c2ccccc2C1=O | inactive |
| C[C@H]1CCCCO[C@H](CN(C)C(=O)c2ccccc2)[C@@H](C)CN([C@@H](C)CO)C(=O)c2cc(NC(=O)CCC(F)(F)F)ccc2O1 | inactive |
| Cc1cc(C(=O)Nc2cccc3c2O[C@H](CN(C)C(=O)Nc2ccc4c(c2)OCO4)[C@H](C)CN([C@@H](C)CO)C3=O)n(C)n1 | inactive |
| O=C(CN1CCOCC1)N[C@H]1CC[C@@H](CCNS(=O)(=O)c2ccccc2F)O[C@@H]1CO | inactive |
| C[C@H]1CN([C@@H](C)CO)C(=O)c2cc(NC(=O)Nc3ccc(C(F)(F)F)cc3)ccc2O[C@H]1CN(C)Cc1ccccc1 | active |
| COCC#Cc1ccc([C@H]2[C@H](CO)N3C(=O)CN(C(=O)c4ccncc4)C[C@@H]23)cc1 | inactive |
| C[C@@H]1CN([C@@H](C)CO)C(=O)c2cc(NC(=O)Nc3ccc(F)cc3)ccc2O[C@@H](C)CCCCO[C@H]1CN(C)S(=O)(=O)c1cccs1 | active |
| C[C@H]1CN([C@@H](C)CO)C(=O)c2cc(NC(=O)Nc3ccc(C(F)(F)F)cc3)ccc2O[C@@H]1CN(C)Cc1ccc(Cl)c(Cl)c1 | inactive |
| CCCNC(=O)c1cc2c(c(-c3cccc(-c4cccc(F)c4)c3)n1)[C@H](CCO)N([S@@](=O)C(C)(C)C)C2 | inactive |
| C[C@H]1CCCCO[C@H](CN(C)C(=O)NC2CCCCC2)[C@@H](C)CN([C@@H](C)CO)C(=O)c2cc(NC(=O)NC3CCCCC3)ccc2O1 | inactive |
| Clc1ccc(CSC(Cn2ccnc2)c2ccc(Cl)cc2Cl)cc1.O=[N+]([O-])O (stereo not given) | active |
| CC1(C)SC2C(NC(=O)C(N)c3ccc(O)cc3)C(=O)N2C1C(=O)O (stereo not given) | inactive |
| Oc1cccc(O)c1O | inactive |
| COc1ccc(C#Cc2ccc3c(c2)[C@]2(C(=O)N3)[C@H](C(=O)N3CCN(c4ncccn4)CC3)[C@H]3C(=O)O[C@H](c4ccccc4)[C@H](c4ccccc4)N3[C@@H]2c2ccc(OCCO)cc2)cc1 | inactive |
| Cc1ccc(S(=O)(=O)N(C)C[C@H]2Oc3c(NS(=O)(=O)c4cn(C)cn4)cccc3C(=O)N([C@H](C)CO)C[C@@H]2C)cc1 | inactive |

| Compound | cytotoxicity call |
| --- | --- |
| Cc1ccc(S(=O)(=O)N(C)C[C@H]2OCCCC[C@H](C)Oc3ccc(NC(=O)Cc4ccccc4)cc3C(=O)N([C@H](C)CO)C[C@H]2C)cc1 | inactive |
| C[C@@H]1CN([C@H](C)CO)C(=O)Cc2cc(NC(=O)Nc3ccccc3)ccc2O[C@H]1CN(C)Cc1ccc(-c2ccccc2)cc1 | inactive |
| NCc1nc(-c2ccccc2)no1 | inactive |
| Cc1noc(C)c1S(=O)(=O)N(C)C[C@H]1OCc2cn(nn2)CCCC(=O)N([C@H](C)CO)C[C@@H]1C | inactive |
| C[C@@H]1CN([C@H](C)CO)C(=O)c2cc(NC(=O)Cc3ccccc3)ccc2O[C@@H]1CN(C)Cc1ccc(Cl)c(Cl)c1 | inactive |
| C[C@@H]1CCCCO[C@H](CN(C)S(=O)(=O)c2ccc(F)cc2)[C@@H](C)CN([C@H](C)CO)C(=O)c2cc(NS(C)(=O)=O)ccc2O1 | inactive |
| COc1ccc(-c2coc3c(OC)c(OC)cc(O)c3c2=O)cc1 | inactive |
| Cc1ccc(S(=O)(=O)Nc2ccc3c(c2)C(=O)N([C@@H](C)CO)C[C@H](C)[C@@H](CN(C)S(=O)(=O)c2ccc(F)cc2)OCCCC[C@H](C)O3)cc1 | inactive |
| COCC(=O)N[C@H]1C=C[C@@H](CC(=O)N2CCCCC2)O[C@@H]1CO | inactive |
| CCNc1nc(OCCO)nc(N(C)C)n1 | inactive |
| Cc1ccc(S(=O)(=O)N(C)C[C@@H]2OCCCC[C@H](C)Oc3ccc(NC(=O)Nc4ccc(F)cc4)cc3C(=O)N([C@@H](C)CO)C[C@@H]2C)cc1 | inactive |
| C[C@@H]1CN([C@@H](C)CO)C(=O)c2cc(NC(=O)Nc3ccc(C(F)(F)F)cc3)ccc2O[C@@H]1CN(C)C(=O)Nc1ccc(F)cc1 | active |
| O=C(O)C[C@H]1Oc2ccccc2NC1=O | inactive |
| C[C@@H]1CN([C@H](C)CO)C(=O)c2cc(NC(=O)Nc3cccc4ccccc34)ccc2O[C@@H]1CN(C)Cc1ccc(C(F)(F)F)cc1 | inactive |
| C[C@@H]1CCCCO[C@@H](CN(C)C(=O)c2ccncc2)[C@H](C)CN([C@@H](C)CO)C(=O)c2cc(NC(=O)C3CCCCC3)ccc2O1 | inactive |
| C[C@@H]1CN([C@@H](C)CO)C(=O)c2ccccc2-c2ccccc2CO[C@H]1CN(C)C(=O)c1cc(Cl)cc(Cl)c1 | inactive |
| CCNC(=O)C[C@H]1C=C[C@@H](NC(=O)C2CC2)[C@@H](CO)O1 | inactive |
| COc1ccc(NC(=O)Nc2ccc3c(c2)C(=O)N([C@H](C)CO)C[C@@H](C)[C@H](CN(C)S(=O)(=O)c2ccc(OC)cc2)OCCCC[C@@H](C)O3)cc1 | active |
| C[C@H]1CN([C@@H](C)CO)C(=O)Cc2cc(NC(=O)CCC(F)(F)F)ccc2O[C@@H]1CN(C)Cc1ccc(Oc2ccccc2)cc1 | inactive |
| C[C@@H]1CN([C@H](C)CO)C(=O)Cc2cc(NC(=O)Nc3ccc(C(F)(F)F)cc3)ccc2O[C@@H]1CN(C)CC1CCCCC1 | active |

| Compound | cytotoxicity call |
| --- | --- |
| Cc1noc(C)c1NC(=O)N(C)C[C@H]1OCCCC[C@H](C)Oc2ccc(NC(=O)Nc3cccc4ccccc34)cc2C(=O)N([C@H](C)CO)C[C@@H]1C | inactive |
| Cc1ccc(S(=O)(=O)Nc2ccc3c(c2)C(=O)N([C@H](C)CO)C[C@@H](C)[C@H](CN(C)S(=O)(=O)c2ccc(C)cc2)OCCCC[C@@H](C)O3)cc1 | inactive |
| N[C@@H](COCc1ccccc1)C(=O)O | inactive |
| Cc1cc(-c2cc[nH]n2)c(C)s1 | inactive |
| CC(O)(P(=O)(O)O)P(=O)(O)O | inactive |
| C[C@H](CO)N1C[C@H](C)[C@@H](CN(C)Cc2ccc(Oc3ccccc3)cc2)Oc2ccc(NC(=O)Nc3cccc4ccccc34)cc2CC1=O | active |
| C[C@H](CO)N1C[C@H](C)[C@H](CN(C)Cc2ccccc2)Oc2ccc(NC(=O)Nc3cccc4ccccc34)cc2C1=O | inactive |
| COc1ccc(S(=O)(=O)Nc2ccc3c(c2)C(=O)N([C@@H](C)CO)C[C@H](C)[C@@H](CN(C)Cc2ccc(Cl)c(Cl)c2)O3)cc1 | inactive |
| COc1c2ccoc2cc2oc(=O)ccc12 | inactive |
| C[C@@H]1CN([C@@H](C)CO)C(=O)c2cc(N(C)C)ccc2O[C@@H](C)CCCCO[C@H]1CN(C)Cc1ccc(C(=O)Nc2ccccc2N)cc1 | inactive |
| COc1ccc(CCN(C)CCCOc2ccc(S(=O)(=O)c3c(C(C)C)cn4ccccc34)cc2)cc1OC | active |
| COc1cccc(S(=O)(=O)N(C)C[C@@H]2OCc3cn(nn3)CCCC(=O)N([C@@H](C)CO)C[C@@H]2C)c1 | inactive |
| C[C@@H]1CN([C@H](C)CO)C(=O)c2cccc(NS(=O)(=O)c3cn(C)cn3)c2O[C@@H]1CN(C)S(C)(=O)=O | inactive |
| C[C@@H]1CN([C@H](C)CO)C(=O)c2cc(NC(=O)CCCN(C)C)ccc2O[C@@H](C)CCCCO[C@H]1CN(C)S(=O)(=O)c1cn(C)cn1 | inactive |
| C[C@@H]1CN([C@H](C)CO)C(=O)c2cc(NS(=O)(=O)c3ccc(Cl)cc3)ccc2O[C@H]1CN(C)Cc1ccc(-c2ccccc2)cc1 | inactive |
| Cc1ccc(S(=O)(=O)N2CCOCC2)cc1NC(=O)CN1C(=O)CN(C)C1=O | inactive |
| C[C@@H]1CCCCO[C@@H](CN(C)CC2CC2)[C@H](C)CN([C@H](C)CO)C(=O)c2cc(NC(=O)Nc3ccc(F)cc3)ccc2O1 | inactive |
| Cc1ccc(S(=O)(=O)N(C)C[C@H]2Oc3cc(C#Cc4ccccc4)ccc3S(=O)(=O)N([C@@H](C)CO)C[C@@H]2C)cc1 | inactive |
| C[C@@H]1CCCCO[C@H](CN(C)CC2CCCCC2)[C@H](C)CN([C@@H](C)CO)C(=O)c2cc(NS(=O)(=O)c3ccc(F)cc3)ccc2O1 | inactive |
| COCCOC(=O)N1C(=O)[C@@]2(c3cc(C#CCC(C(=O)OC)C(=O)OC)ccc31)[C@H](c1ccc(OCCO)cc1)N1[C@H](c3ccccc3)[C@H](c3ccccc3)OC(=O)[C@H]1[C@@H]2C(=O)N1CCCCCCC1 | inactive |
